The results in this text go back to PubChem BioAssay (NCATS).

Several values for one entry are separate records, joined by “and”; a condition that tells them apart may be missing. Equal entries are not always repeated. Inconclusive results are not listed. Values without a mark were called inactive. Activity calls are given as the source filed them. The call rests on the fitted dose curve; in most records, active means well fitted curve in the direction sought with a large enough effect; inconclusive means small, poorly fitted or top-dose-only effect, or another doubt; inactive means no such curve, though single readings can be large; an effect the other way counts as inactive or inconclusive.

The target in assay [1] is Cellular tumor antigen p53 (Homo sapiens) (UniProt P04637). The assay is described as follows: Primary qHTS for small molecule compounds that upregulate eGFP-tagged delta133p53alpha (in N-terminal) cells. (AID 2060322). Further: nearly all actives have a fitted effect of over 75% in size. Further: potency means the concentration at half of the fitted maximal effect.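 On activation: cells pre-induced with doxycycline then dosed without doxycycline; series mostly up to about 56 µM; 0% = DMSO vehicle and 100% = reference activator.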 The following applies: NCI-H358 eGFP-delta133p53alpha fluorescence, 24 h; activation: stronger effect = higher value. The essentials:
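NCI-H358 cells pre-induced 24 h with 10 ng/ml doxycycline for eGFP-delta133p53alpha, plated dox-free and exposed 24 h at 37C to titrated compounds. Fixed, Hoechst-stained; gated GFP peak intensity by laser scanning cytometry, normalized to DMSO (0%) and 57.5 uM 5-azacytidine (100%).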
For orientation: Quantitative high-throughput screening tests each substance at several concentrations.

Assay [2] has as its target Aldehyde dehydrogenase, mitochondrial (Homo sapiens) (UniProt P05091). The assay is described as follows: qHTS for Inhibitors of the Aldehyde Dehydrogenase Family (ALDH2) Primary screen (AID 2061308).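 Further: plate controls were vehicle for no effect and reference inhibitor for full effect; nearly all actives have a fitted effect of over 55% in size.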
Assay [3] has as its target Retinaldehyde dehydrogenase 3 (Homo sapiens) (UniProt P47895). Kind of assay: qHTS for Inhibitors of the Aldehyde Dehydrogenase Family (ALDH1A3) Validation screen (AID 2061312). Further: on the % scale 0 is the no-effect control and ±100 the full control effect; nearly all actives have a fitted effect of over 45% in size.
For assay [4] the target is unchanged. The assay is described as follows: qHTS for Inhibitors of the Aldehyde Dehydrogenase Family (ALDH1A3) Primary screen (AID 2061315).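 Further: plate controls were DMSO vehicle for no effect and reference inhibitor for full effect.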

Cellular tumor antigen p53 (Homo sapiens), sequence (P04637 whole entry, looked up): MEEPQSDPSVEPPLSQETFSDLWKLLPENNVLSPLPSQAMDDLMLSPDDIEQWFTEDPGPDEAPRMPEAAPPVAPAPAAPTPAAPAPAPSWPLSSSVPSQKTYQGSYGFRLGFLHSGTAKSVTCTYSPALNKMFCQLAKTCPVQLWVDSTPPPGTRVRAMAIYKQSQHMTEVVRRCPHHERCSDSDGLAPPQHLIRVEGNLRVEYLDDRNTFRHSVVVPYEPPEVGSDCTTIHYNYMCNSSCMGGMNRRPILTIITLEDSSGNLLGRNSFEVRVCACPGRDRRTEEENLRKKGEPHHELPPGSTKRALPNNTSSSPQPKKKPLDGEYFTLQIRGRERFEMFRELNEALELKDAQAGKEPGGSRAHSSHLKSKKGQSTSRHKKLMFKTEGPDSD

Consider `COc1ccc(CCc2nc3cc(-c4c(C)noc4C)ccc3n2C[C@H](C)N2CCOCC2)cc1Cl`, for which the activation in assay [1] is 20.1%. For the same molecule, the Potency result in assay [2], in assay [3] and in assay [4] was “inactive” throughout.

In the case of `N[C@@H](CC(=O)Nc1ccc(Oc2cc(F)c(F)cc2Br)cc1)C(=O)O`, in assay [1], the activation was -8.11%. For the same molecule, the Potency entry in assay [2], in assay [3] and in assay [4] was “inactive” throughout.

Take `C[C@@H](O)[C@H](NC(=O)c1ccc(C#Cc2ccc(CN3CCOCC3)cc2)cc1)C(=O)NO`: the activation in assay [1] is -6.68%. Besides, the Potency entry in assay [2], in assay [3] and in assay [4] was “inactive” throughout.

On to `CN1CCOC(c2ccccc2)c2ccccc2C1` (stereo not drawn), for which, in assay [1], the activation is 0.837% and 6.21%. Besides, the Potency result in assay [2], in assay [3] and in assay [4] was “inactive” throughout.

Take `CC(C)(C)NCC(O)COc1cccc2c1CCCC2=O` (stereo not drawn): in assay [1], the activation was -7.64%. Moreover, the Potency result in assay [2], in assay [3] and in assay [4] was “inactive” throughout.

As to `Nc1nc2c(c(N3CCNCC3)n1)CCC1=C2[C@@H]2CCCC[C@@H]2O1`, the activation in assay [1] was -18.1%. The Potency entry in assay [2], in assay [3] and in assay [4] was “inactive” each time.

For `CCc1cc2c(=O)c(-c3nc4ccccc4s3)coc2c(CN2CCCCC2)c1O`, the activation in assay [1] was 0.955%. For the same molecule, the Potency result in assay [2], in assay [3] and in assay [4] was “inactive” throughout.

Turning to `CC(C)[C@@H](C)/C=C/[C@@H](C)[C@H]1CC[C@H]2C3=CC=C4C[C@@H](O)CC[C@]4(C)[C@H]3CC[C@]12C`, in assay [1], the activation is 14.3%. The Potency entry in assay [2], in assay [3] and in assay [4] was “inactive” each time.

For the molecule `Oc1ccc(-c2cnc3ccc(NCc4ccco4)nn23)cc1`, the Potency in assay [1] was 26.9 µM (active). In addition, the Potency result in assay [2], in assay [3] and in assay [4] was “inactive” each time.

Regarding `CNC(=O)COC(=O)N1CCC(CCc2ccc(Cl)cc2)CC1`, the activation in assay [1] was -1.91%. For the same molecule, the Potency entry in assay [2], in assay [3] and in assay [4] was “inactive” throughout.

Turning to `COc1ccc([C@H]2CNC(=O)C2)cc1OC1CCCC1`, the activation in assay [1] was -26.3%. Besides, the Potency entry in assay [2], in assay [3] and in assay [4] was “inactive” throughout.

Regarding `NS(=O)(=O)c1ccc(NC(=O)Nc2ccc(F)cc2)cc1`, the activation in assay [1] was -7.64%. In addition, the Potency result in assay [2], in assay [3] and in assay [4] was “inactive” in each case.

For `CN1CCC(NC(=O)c2cc(-c3c(O)cc(O)cc3Oc3ccc([N+](=O)[O-])cc3)on2)CC1`, in assay [1], the activation is 5.25%. Moreover, the Potency result in assay [2], in assay [3] and in assay [4] was “inactive” each time.

As to `C=CC(=O)N1CCN(C(=O)c2cc(-c3cc(Cl)ccc3Cl)c(Cl)cc2OC)CC1`, the activation in assay [1] was -7.64%. For the same molecule, the Potency entry in assay [2], in assay [3] and in assay [4] was “inactive” each time.

With `CC[C@H]1OC(=O)C[C@@H](O)[C@H](C)[C@@H](O[C@@H]2O[C@H](C)[C@@H](O)[C@H](N(C)C)[C@H]2O)[C@@H](CCN2C[C@H](C)C[C@H](C)C2)C[C@@H](C)C(=O)/C=C/C(C)=C/[C@@H]1CO[C@@H]1O[C@H](C)[C@@H](O)[C@@H](OC)[C@H]1OC`, the activation in assay [1] is -8.59%. In addition, the Potency result in assay [2], in assay [3] and in assay [4] was “inactive” throughout.

Turning to `Cc1ccc(COC(=O)N2CC[C@@H](CNc3ncccn3)[C@@H](F)C2)cc1`, in assay [1], the activation was 1.91%. The Potency result in assay [2], in assay [3] and in assay [4] was “inactive” in each case.

Consider `Cc1c(C2=CCN(C(=O)N(C)C(C)C)CC2)nnn1-c1cccnc1F`, for which the activation in assay [1] was -9.55%. Also, the Potency result in assay [2], in assay [3] and in assay [4] was “inactive” each time.

On to `COC(=O)c1ccc2c(c1)nc(NC(=O)c1ccccc1)n2CCCc1ccccc1`, for which the activation in assay [1] is -10%. The Potency entry in assay [2], in assay [3] and in assay [4] was “inactive” each time.

For the molecule `NC(=O)c1ccc(F)c2c1C[C@@H](N(C1CCC1)C1CCC1)CO2`, the activation in assay [1] is -11.5%. Besides, the Potency result in assay [2], in assay [3] and in assay [4] was “inactive” in each case.

Regarding `CC1(C)CCC(C)(C)c2cc(C#Cc3ccc(C(=O)O)cc3)ccc21`, the activation in assay [1] is -5.25%. In addition, the Potency entry in assay [2], in assay [3] and in assay [4] was “inactive” in each case.

On to `Cc1oc2nc3c(c(NC(=O)CN4CCCC4=O)c2c1C)CCCC3`, for which the activation in assay [1] is -3.82%. In addition, the Potency result in assay [2], in assay [3] and in assay [4] was “inactive” each time.

As to `Cc1cccc2c1NC(=O)C2(c1ccc(O)cc1)c1ccc(O)cc1`, the Potency in assay [1] was 0.213 µM (active). Further, the Potency result in assay [2], in assay [3] and in assay [4] was “inactive” each time.

On to `O=C(NCc1cccc(O)c1)c1cc2cc(F)ccc2[nH]1`, for which the activation in assay [1] is 0%. Besides, the Potency result in assay [2], in assay [3] and in assay [4] was “inactive” throughout.

`CC(C)(C)c1ccc(-c2nc3c(N4CCN(Cc5ccc6nccnc6c5)CC4)cccc3[nH]2)cc1`: the activation in assay [1] was -2.86%. The Potency entry in assay [2], in assay [3] and in assay [4] was “inactive” each time.

In the case of `COc1cc(Nc2nc3c(s2)CCCC3c2ccc(F)cc2)ccc1-n1cnc(C)c1` (stereo not drawn), the activation in assay [1] was -13.4%. Moreover, the Potency entry in assay [2], in assay [3] and in assay [4] was “inactive” in each case.

For `CN(C)CCCNc1nc(CN2CCN(C(c3ccc(Cl)cc3)c3ccc(Cl)cc3)CC2)nc2ccccc12`, the activation in assay [1] was 16.2%. Besides, the Potency result in assay [2], in assay [3] and in assay [4] was “inactive” in each case.

For the molecule `CC(C)(CO)c1cc2cc(NC(=O)C3(c4ccc5c(c4)OC(F)(F)O5)CC3)c(F)cc2n1CC(O)CO` (stereo not drawn), in assay [1], the activation was 17.7%. Moreover, the Potency entry in assay [2], in assay [3] and in assay [4] was “inactive” throughout.

In the case of `CCC(C(C)O)n1ncn(-c2ccc(N3CCN(c4ccc(OCC5COC(Cn6cncn6)(c6ccc(F)cc6F)C5)cc4)CC3)cc2)c1=O` (stereo not drawn), in assay [1], the activation was 5.25%. For the same molecule, the Potency entry in assay [2], in assay [3] and in assay [4] was “inactive” in each case.

For `CNc1cc(OC)c(C(=O)N[C@@H]2CCN(Cc3ccccc3)[C@@H]2C)cc1Cl`, in assay [1], the activation was 12.4%. In addition, the Potency result in assay [2], in assay [3] and in assay [4] was “inactive” each time.

`Cc1[nH]c2ccccc2c1CC(=O)N[C@@H](Cc1ccccc1)C(=O)N(C)c1ccccc1`: the activation in assay [1] is 22.9%. Also, the Potency result in assay [2], in assay [3] and in assay [4] was “inactive” each time.

In the case of `O=C(C(Cc1cccc(C(F)(F)F)c1)NS(=O)(=O)c1cc(F)c2c(c1)CCNC2)N1CCCC1` (stereo not drawn), in assay [1], the activation is -13.4%. In addition, the Potency result in assay [2], in assay [3] and in assay [4] was “inactive” throughout.

On to `Cc1onc(-c2ccccc2)c1C(=O)N1CCN(c2ccc([N+](=O)[O-])cc2Cl)CC1`, for which the activation in assay [1] is -0.477%. Also, the Potency result in assay [2], in assay [3] and in assay [4] was “inactive” in each case.

In the case of `C[C@@H](N[C@H]1CCCC[C@@H]1NC(=O)c1ccc(Cl)cc1)c1cccc2ccccc12`, the activation in assay [1] is 21.5%. Besides, the Potency entry in assay [2], in assay [3] and in assay [4] was “inactive” in each case.

For the molecule `CCOC(=O)CCN(C(=O)c1ccc2c(c1)nc(CNc1ccc(C(=N)N)cc1)n2C)c1ccccn1`, the activation in assay [1] was -4.77%. The Potency entry in assay [2], in assay [3] and in assay [4] was “inactive” each time.

As for `COc1ccc(-c2nc(-c3cc(C(F)(F)F)cc(C(F)(F)F)c3)n(Cc3ccc(C(N)=O)cc3)c2-c2ccc(OC)cc2)cc1`, the activation in assay [1] was -11%. In addition, the Potency result in assay [2], in assay [3] and in assay [4] was “inactive” each time.

On to `Cc1nc(Nc2ccc(F)cc2)nc(N2CCc3ccccc3C2C)c1C` (stereo not drawn), for which, in assay [1], the activation was 11.9%. For the same molecule, the Potency result in assay [2], in assay [3] and in assay [4] was “inactive” each time.

Take `c1ccc(-c2csc(N3CCOCC3)n2)cc1`: in assay [1], the activation is -7.16%. Moreover, the Potency result in assay [2], in assay [3] and in assay [4] was “inactive” throughout.
